According to PubChem BioAssay AID623926 (Vanderbilt Specialized Chemistry Center, 2012):
Calls of active or inactive are those of the source.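 How the source made its calls: active means compound whose M3 calcium response shifts with concentration, judged dose-dependent by the depositor; inactive means the rest, no dose-dependent response.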

What follows are compounds tested against Muscarinic acetylcholine receptor M3 (Homo sapiens) (UniProt P20309) (assay: potentiation of ACh response at hM3 – CHO cells, calcium flux, selectivity assay for M4 PAM optimization, SAR follow-up (AID 623926)). Details: Fluo-4 calcium flux; outcome: ACh EC20; ACh EC20, at 30 µM (top of the series).

Row | SMILES | outcome
1 | Cc1nc2sc(C(=O)NCc3ccncn3)c(N)c2c(C)c1Cl | inactive
2 | Cc1nc2sc(C(=O)NCc3cccnc3)c(N)c2c(C)c1Cl | inactive
3 | Cc1nc2sc(C(=O)NCc3ccncc3)c(N)c2c(C)c1Cl | inactive
4 | Cc1nc2sc(C(=O)NCCc3ccncc3)c(N)c2c(C)c1Cl | inactive
5 | Cc1nc2sc(C(=O)NCc3cccc(F)c3F)c(N)c2c(C)c1Cl | inactive
6 | Cc1nc2sc(C(=O)NCc3ccc4c(c3)OCO4)c(N)c2c(C)c1Cl | inactive
7 | Cc1nc2sc(C(=O)NCc3nccs3)c(N)c2c(C)c1Cl | inactive
8 | COc1ccc(C)c2sc(NC(=O)c3ccncc3)nc12 | inactive
9 | Cc1nc2sc(C(=O)NC3CC3)c(N)c2c(C)c1Cl | inactive
10 | Cc1nc2sc(C(=O)NCc3ccccc3)c(N)c2c(C)c1Cl | inactive
